Rows were chosen to be rich in hits. Some 1.4% of all compounds tested hit in one or more screens of this group.
p53 reactivator – restores transcriptional activity of mutant p53 | H1299 p53-A138V BP100-luciferase reporter, luminescence, 24 h | Potency, µM (top dose mostly 92.2 µM), actives largely listed as activators | 0.063% of 320,000 active; also: nearly all actives have a fitted effect of over 45% in size
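p53-null H1299 cells stably carrying temperature-sensitive p53-A138V and a BP100-luciferase reporter were pinned with compounds (4-point, 1:5 series) and held 24 hrs at 37 deg C. Luminescence was read 10 min after detection reagent.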
KCNH2 3.1 block – inhibitors of human KCNH2 3.1 potassium channel isoform; U2OS KCNH2 3.1, thallium flux FluxOr; stronger effect = lower value; activity change, % (tested at about 1.8 µM); 0.95% of 340,000 active; AID 720553;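 active = maximum activity change below -70%; inconclusive = maximum activity change from -70% to -50%; inactive = maximum activity change above -50%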;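 also: thallium influx rate constant from kinetic fluorescence after stimulation buffer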
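Thallium flux via FluxOr fluorescence (Red40 quencher, 45 min loading) in U2OS cells virally expressing the KCNH2 3.1 isoform (1.77 x 10^8 /mL virus, overnight at 37 C). Rate constants from 2-min kinetic reads post-stimulation, normalised to positive and negative controls.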
hERG WT inh – blocks the wildtype human KCNH2 potassium channel. Q12809. U2OS, BacMam KCNH2, thallium flux FluxOr; stronger effect = lower value. activity change, % at 1.84 µM. 0.37% of 340,000 active;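 active = maximum activity change below -70%; inconclusive = maximum activity change between -70% and -50%; inactive = maximum activity change above -50%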
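U2OS cells were transduced with wild-type KCNH2 virus (2.03 x 10^8 / mL) for 4 h at room temperature, then cultured overnight at 37 C. Thallium flux was read with FluxOr dye. Rate constants were normalized to DMSO controls.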
S-ASM inh – inhibitors of human secretory acid sphingomyelinase. placental ASM, HMU-PC fluorogenic substrate, 60 min. Potency, µM (highest dose often 57.5 µM), hits mostly inhibitors. 0.006% of 340,000 active
Target sequence (P17405 47-631 limits assumed): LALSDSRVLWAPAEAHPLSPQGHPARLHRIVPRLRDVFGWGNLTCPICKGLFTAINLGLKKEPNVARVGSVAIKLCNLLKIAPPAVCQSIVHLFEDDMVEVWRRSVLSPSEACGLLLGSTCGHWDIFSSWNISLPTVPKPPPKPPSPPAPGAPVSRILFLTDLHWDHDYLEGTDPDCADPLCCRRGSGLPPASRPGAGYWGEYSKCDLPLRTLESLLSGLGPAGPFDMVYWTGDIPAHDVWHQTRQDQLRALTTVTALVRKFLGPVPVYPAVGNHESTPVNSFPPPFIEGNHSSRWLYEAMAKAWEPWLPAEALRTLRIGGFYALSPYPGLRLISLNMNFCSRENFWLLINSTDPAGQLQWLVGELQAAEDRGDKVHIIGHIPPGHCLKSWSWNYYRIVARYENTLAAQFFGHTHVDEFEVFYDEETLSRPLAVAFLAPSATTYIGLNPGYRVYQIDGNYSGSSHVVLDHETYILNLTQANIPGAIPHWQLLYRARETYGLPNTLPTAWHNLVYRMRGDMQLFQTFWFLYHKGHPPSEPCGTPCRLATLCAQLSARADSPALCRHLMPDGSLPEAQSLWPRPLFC
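Human placenta-derived ASM preincubated with compound 10 min at room temperature, then reacted with 9 uM (final) fluorogenic HMU-PC substrate for 60 min at 37 C. Stop solution raises pH to 10; fluorescence read at Ex 386/Em 447 nm.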
Mm-Cpn inhibitor – blocks the Methanococcus maripaludis chaperonin Mm-Cpn | 0.031% of 330,000 active | purified Mm-Cpn ATPase, ADP Transcreener TR-FRET | Potency, µM (doses to about 76.9 µM), actives largely listed as inhibitors; also: nearly all actives have a fitted effect of over 80% in size
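ATP (10 uM final) was added to archaeal chaperonin (25 nM final) after 10 min exposure to test compound at 37°C; after 30 min further incubation, ADP was detected by competitive TR-FRET.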
uPA surface inh – cell surface uPA generation inhibition; cell surface uPA generation assay, qHTS; AID 540303; 0.31% of 330,000 active; Potency, µM (doses to about 38.3 µM), actives largely listed as inhibitors; active = well fitted inhibition curve with a large enough effect; inconclusive = small, poorly fitted or top-dose-only effect; inactive = no such curve, though single readings can be large or run the other way; tested in mouse RAW 264.7 cells; also: nearly all actives have a fitted effect of over 55% in size
Of the large screens only hits and unclear results are named; the others gave an inactive call. Unless noted, calls follow the shape of the dose curve; as a rule, active = well fitted curve in the direction sought with a large enough effect; inconclusive = small, poorly fitted or top-dose-only effect, or another doubt; inactive = no such curve, though single readings can be large; an effect the other way counts as inactive or inconclusive.

c1ccc(Nc2nc(-c3ccccn3)cs2)cc1	none (no result: p53 reactivator, Mm-Cpn inhibitor)
CC(C)Oc1ccc(C(=O)OCC(=O)NC2CCCCCC2)cc1	none
CCC(=O)Nc1ccnc(-c2cccnc2)n1	KCNH2 3.1 block -108 (no result: uPA surface inh)
COc1cc(NC(=O)NCCN2CCN(c3ccc(Cl)cc3)CC2)ccc1C	KCNH2 3.1 block -82
C=C1CCN([C@@H](CC(C)C)C(=O)NCCC(C)C)S(=O)(=O)c2ccccc21	KCNH2 3.1 block -75 (no result: p53 reactivator, Mm-Cpn inhibitor)
CCOc1ccc(Br)cc1S(=O)(=O)NC1=NCCCCC1	none
COc1ccc(Nc2ccnc3ccccc23)cc1	p53 reactivator inconclusive
O=C(CC1SC(=Nc2ccc(OC(F)F)cc2)N(CCN2CCOCC2)C1=O)Nc1ccc(F)cc1F (stereo not given)	KCNH2 3.1 block -114, hERG WT inh -101
O=C(O)c1ccc2c(c1)C(=O)N([C@H](Cc1ccc(C(F)(F)F)cc1)C(=O)O)C2=O	none (no result: p53 reactivator, KCNH2 3.1 block, hERG WT inh, S-ASM inh, uPA surface inh)
COc1cccc(Nc2nnc(SCC(=O)Nc3sccc3C(N)=O)s2)c1	KCNH2 3.1 block -97.2
Cc1cc(OCc2cccc(Cl)c2)c(C)cc1CN1CCOCC1	KCNH2 3.1 block -71
Cc1cccc(NS(=O)(=O)c2cc3c4c(c2)CCN4C(=O)CC3)c1C	hERG WT inh -173.1
CCN(CC)S(=O)(=O)c1cccc(C(=O)N[C@H](C(=O)O)C(C)C)c1	hERG WT inh -170
CCc1cc(Br)ccc1NC(=S)NCCc1ccccc1	none
O=C(c1ccc(-c2cccc([N+](=O)[O-])c2)o1)N1CCN(c2ccc([N+](=O)[O-])cc2)CC1	KCNH2 3.1 block -116, hERG WT inh -111
O=C1c2ccccc2C(=O)N1CSc1nnc(Nc2ccccc2F)s1	none
CC(C)(C)c1nc2scc(-c3ccc(Cl)cc3)c2c(=O)o1	KCNH2 3.1 block -81.7
O=C(NCCc1ccccc1)c1ccc(Cn2c(SCc3cccc(F)c3)nc3cccnc32)cc1	none (no result: p53 reactivator, KCNH2 3.1 block, hERG WT inh, S-ASM inh, uPA surface inh)
COc1ccc(C)cc1NC(=O)C1CCN(C(=O)C2CC(=O)N(c3ccc(C)cc3)C2)CC1 (stereo not given)	none
OC(CN1CCN(C(c2ccccc2)c2ccccc2)CC1)c1ccc(Br)cc1 (stereo not given)	KCNH2 3.1 block -104, hERG WT inh -103
O=C(N=Nc1c(O)[nH]c2ccc([N+](=O)[O-])cc12)c1ccccc1Cl	none
Cc1ccc(S(=O)(=O)N2C[C@H]3[C@H]4C(=O)N(c5ccccc5)C(=O)[C@H]4C[C@H](OC(=O)NCc4ccccc4)[C@@]3(O)C2)cc1	none (no result: p53 reactivator, S-ASM inh, Mm-Cpn inhibitor, uPA surface inh)
O=C(Nc1cccc(-c2csc(Nc3cccc(C(F)(F)F)c3)n2)c1)c1ccccc1	uPA surface inh inconclusive
COc1ccc(CN(C)[C@H]2C[C@H]3c4[nH]c5ccccc5c4CCN3C[C@H]2[C@H](C)O)cc1	KCNH2 3.1 block -81 (no result: p53 reactivator, S-ASM inh, Mm-Cpn inhibitor, uPA surface inh)
COc1ccc(NC(=O)Nc2cc(C)ccc2OC)cc1	none
Cc1ccc(C)c(SCC(=O)NC(=O)Nc2ccc3c(c2)OCCO3)c1	hERG WT inh -79
Cc1ccc(-c2csc3nc(SCC(=O)N(C)C)n(Cc4ccccc4)c(=O)c23)cc1	KCNH2 3.1 block -74
Nc1nc2cc(Cl)c(Br)cc2o1	none (no result: p53 reactivator, KCNH2 3.1 block, Mm-Cpn inhibitor)
COc1cccc(CN2CCCN(S(=O)(=O)c3ccc(Br)cc3)CC2)c1	hERG WT inh -88.5
Cc1cc(C)nc(/N=C(\N)Nc2cccc(OCc3ccccc3)c2)n1	KCNH2 3.1 block inconclusive, uPA surface inh 7.1µM
CN(Cc1ccno1)Cc1cn(Cc2ccccc2)nc1-c1ccc2c(c1)OCO2	KCNH2 3.1 block -94.9
COc1cccc(NC(=O)Cn2cc(C#N)c3ccccc32)c1	none
COc1cc(CN2CCN(C(c3ccccc3)c3ccccc3)CC2)cc(OC)c1OC	KCNH2 3.1 block inconclusive (no result: p53 reactivator)
Cc1cccc(OCCNC(=O)CCc2ccccc2)c1	none (no result: p53 reactivator, Mm-Cpn inhibitor)
Cc1cc(Nc2ccccc2)nc(NCc2ccccc2)n1	none
O=C(c1cc(COc2c(F)cccc2F)on1)N1CCCCCC1	none (no result: KCNH2 3.1 block)
Cc1nc(-c2ccc(NC(=O)c3ccccc3)cc2)cs1	uPA surface inh 2.2µM
Cc1ccc(C(=O)N/C(=C/c2ccco2)C(=O)NCCCn2ccnc2)cc1	KCNH2 3.1 block -93, hERG WT inh inconclusive
Cc1cccc(NS(=O)(=O)c2cc3c4c(c2)CC(=O)N4CCC3)c1C	none
O=C(CN1C2=NCCCN2c2ccccc21)c1ccc([N+](=O)[O-])cc1	KCNH2 3.1 block -74, uPA surface inh inconclusive
COc1ccc2oc(C(=O)Nc3nc(-c4ccccn4)cs3)c(C)c2c1	uPA surface inh inconclusive (no result: S-ASM inh)
CCOc1ccc(C(=O)Nc2ccc(NC(=O)c3cccs3)cc2)cc1[N+](=O)[O-]	KCNH2 3.1 block -99, hERG WT inh -81
COc1ccc(/C=C(\NC(=O)c2ccc(C)cc2)C(=O)NCCCn2ccnc2)cc1OC	none (no result: uPA surface inh)
COc1cc(-c2nc3ccc(C)cn3c2NCc2ccccc2)ccc1SC1CCCCC1	KCNH2 3.1 block inconclusive, uPA surface inh 8.91µM
COc1ccccc1-c1sc2cc3c(cc2c1C#Cc1ccccn1)OCO3	p53 reactivator inconclusive, Mm-Cpn inhibitor 32µM, uPA surface inh inconclusive
COc1ccc(C)cc1NC(=O)CN1CCN(C/C=C/c2ccccc2)CC1	KCNH2 3.1 block -102, hERG WT inh -98
COc1ccc(-c2csc(N)n2)cc1F	hERG WT inh -123
COc1ccc(/C=C2\CCC/C(=C\C=N\N(C)C)C2=O)cc1	p53 reactivator inconclusive, uPA surface inh 11µM (no result: hERG WT inh)
N#Cc1c(NCc2ccccc2)ccnc1Cl	none (no result: p53 reactivator, Mm-Cpn inhibitor)
O=C(CCCNC(=O)/C(=C\c1ccc(F)cc1)NC(=O)c1ccccc1)OCc1ccccc1	none
CC(=O)c1ccccc1OCC(O)CN1CCN(C(c2ccccc2)c2ccccc2)CC1 (stereo not given)	KCNH2 3.1 block -85, hERG WT inh -74
CCOC(=O)C(C(=O)OCC)C(c1ccccc1)N1CCN(c2ccccc2)CC1 (stereo not given)	none (no result: p53 reactivator, Mm-Cpn inhibitor)
Cc1ccc(C(C)CCN2CCC(n3nccc3NC(=O)c3ccccc3)CC2)o1 (stereo not given)	p53 reactivator inconclusive
CC(C)Sc1nc2ccc(Br)cc2[nH]1	none
COc1ccc(-c2nnc3n2N=C(C)CS3)cc1	none
CN(Cc1nc2ccccc2c(=O)[nH]1)C(=O)c1cc(-c2ccc(Br)cc2)nc2ccccc12	none (no result: p53 reactivator, Mm-Cpn inhibitor)
C[C@H]1C=C(C(=O)NCc2nc3ccccc3[nH]2)O[C@@H](OCCCCO)C1	none (no result: p53 reactivator, Mm-Cpn inhibitor)

Source: PubChem (National Center for Advancing Translational Sciences (NCATS))
